In PubChem BioAssay (NCI) one finds growth data, which are given here for 40 compounds.

Compounds without any hit were thinned out: in the full panel of roughly 83,000, 20% have a hit.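 Assay: single dose, 48 h. Readout: percent growth (0 = no net growth; negative = cell death). Active: <10.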 Activity calls are given as the source filed them.

The test has as its system HOP-92 NSCLC. As to the kind of experiment: NCI-60 one-dose screen, 48 h (100 = growth as untreated, 0 = no growth, -100 = all killed). The note with it: 10 µM unless noted. As to the method:
Growth inhibition of the HOP-92 human Non-Small Cell Lung tumor cell line is measured as a screen for anti-cancer activity. Cells are grown in 96 well plates and exposed to the test compound for 48 hours. Compounds are tested at a single concentration, which is 10^-5 M for most compounds. The reported endpoint is percent growth (GI% or GIPRCNT), where numbers from 0 - 100% represent growth inhibition, and numbers from -100% - 0 represent cell death. For example, a value of 40 represents 60% growth inhibition. A value of 0 means no net growth occurred over the course of the experiment. A value of -40 indicates 40% of cells at the beginning of the experiment died by the end of the experiment. A value of -100 means all cells are dead at the end of the experiment.
NCI-60 Human Tumor Cell Lines Screen was performed using the standard one-dose NCI protocol, which is described in more detail at https://dtp.cancer.gov/discovery_development/nci-60/default.htm.
Compounds with GIPRCNT values below 10 were considered active. Activity score was based on GIPRCNT using the following formula: […]
Score is 0 for GIPRCNT values of 100 or above, 50 for GIPRCNT values of 0, and 100 for GIPRCNT values of -100.
As to `CNC(=O)c1cc(Oc2ccc3nc(NC(=O)c4ccc(CN5CCN(C)CC5)c(C(F)(F)F)c4)sc3c2)ccn1`, the growth is 44.1% (inactive).

For `COc1ccc(-c2nc3cc(Cl)c(Cl)cc3n2CC(=O)N=Nc2c(O)[nH]c3ccc(Cl)cc23)cc1`, the growth is -28% (active). On to `O=C(COc1cccc2cccnc12)Nc1ccc(C(=O)/C=C/c2ccc(Cl)cc2)cc1`, for which the growth was 108% (inactive).

On to `CC1OC(O[C@@H]2C(O)C(CO)OC(O[C@H]3COC(O[C@H]4CC[C@]5(C)[C@H]6CC[C@]78OC[C@@]9(CC[C@](C)(C=O)C[C@H]97)[C@H](O)C[C@@]8(C)[C@]6(C)CC[C@H]5C4(C)C)[C@@H](OC4OC(CO)[C@@H](O)[C@@H](O)[C@@H]4O)[C@@H]3O)[C@H]2OC2OC[C@@H](O)[C@@H](O)[C@@H]2O)[C@@H](O)[C@@H](O)[C@H]1O` (stereo not given in full), for which the growth was 15.5% (inactive). Turning to `O=C(NNc1nc2cc(F)c(F)cc2n2cccc12)c1ncccn1`, the growth is 68.1% (inactive).

As to `O=C(N/N=C\c1ccc(Cl)cc1)c1ccc2nc(-c3ccc(Br)cc3)[nH]c2c1`, the growth is -3.66% (active).

On to `NC(N)=NS(=O)(=O)c1ccc(N=NC2C(=O)NN(c3ccccc3)C2=O)cc1` (stereo not given), for which the growth is 68.9% (inactive).

For `CC(=O)NC(C)(C)C(=O)N1CCC[C@H]1C(=O)NC(C)(C)C(=O)N[C@@H](C)C(=O)NC(C)(C)C(=O)N[C@@H](C)C(=O)N[C@@H](CCC(N)=O)C(=O)NC(C)(C)C(=O)N[C@H](C(=O)NC(C)(C)C(=O)NCC(=O)N[C@@H](CC(C)C)C(=O)NC(C)(C)C(=O)N1CCC[C@H]1C(=O)N[C@H](C(=O)NC(C)(C)C(=O)NC(C)(C)C(=O)N[C@@H](CCC(N)=O)C(=O)N[C@@H](CCC(N)=O)C(=O)N[C@H](CO)Cc1ccccc1)C(C)C)C(C)C`, the growth is 60% [4.25 µM] (inactive). For `CCCCCCNC(=O)Oc1ccc(/C(=C(/C)c2ccc(Cl)cc2)c2ccc(OCCN3CCCC3)cc2)cc1`, the growth was 26% (inactive).

As for `O=C(/C=C/c1cn(-c2ccccc2)nc1-c1ccc(Cl)cc1)c1cc2ccccc2oc1=O`, the growth is 79.6% (inactive). In the case of `NC(=S)N/N=C(/C=C/c1cn(-c2ccccc2)nc1-c1ccc(Cl)cc1)c1cc2ccccc2oc1=O` it was 70.2% (inactive). In the case of `C=C1C(=O)O[C@@H]2/C=C(/C)C3=CC(=O)[C@@](C)(C[C@H](OC(=O)/C(C)=C\C)[C@@H]12)O3` it was -11.8% (active); in that of `Fc1ccccc1/C=C(/C1=NCCN1)n1cnc2ccccc21`, 73.7% (inactive). For the compound `Cc1nn(-c2ccccc2)c2nc(CCl)[nH]c(=O)c12`, the growth is 117% (inactive). In the case of `O=C(NCCCNc1cc(-c2cn(-c3ccccc3)nc2-c2cccc(O)c2)ccn1)Nc1cc(C(F)(F)F)cc(C(F)(F)F)c1` it was 52% (inactive). Consider `C#CCOc1ccccc1C(Nc1ccccc1)c1nnnn1C1CCCCC1` (stereo not given), for which the growth was 103% (inactive). In the case of `O=[N+]([O-])c1ccc(-c2nnc(SCc3ccc(O)c4ncccc34)o2)cc1` it was -13.4% (active); in that of `COc1cc(-c2nc(SCc3ccc(C)cc3)[nH]c(=O)c2C#N)ccc1OCc1ccccc1`, 113% (inactive); in that of `CCC(C)[C@H]1OC(=O)[C@H](C(C)C)N(C)C(=O)[C@@H](C(C)C)OC(=O)[C@H](C(C)C)N(C)C(=O)[C@@H](C(C)CC)OC(=O)[C@H](C(C)C)N(C)C1=O` (stereo not given in full), -19.8% (active). As for `Nc1nc(N)c2c(n1)NC(c1ccc(Cl)cc1)CC(c1ccc(Nc3nc(NCCO)nc(Nc4ccc(Cl)cc4)n3)cc1)=N2` (stereo not given), the growth was 67.4% (inactive).

Consider `N#C/C(=C\c1ccc(N2CCCCC2)cc1)C(=O)Nc1sc2c(c1C#N)CCC2`, for which the growth was 89.4% (inactive). For the compound `CC1(C)CC[C@]2(C(=O)N3CCCN(CC#N)CC3)CC[C@]3(C)C(=CC[C@@H]4[C@@]5(C)CC[C@H](O)C(C)(C)[C@@H]5CC[C@]43C)[C@H]2C1`, the growth was 19.3% (inactive). The same measure for `Oc1ccccc1-c1nnc(SCc2ccc(O)c3ncccc23)o1`: -8.17% (active); for `O=C(NCCCCCCNC(=O)c1c2c(nc3ccccc13)-c1cccnc1SC2)c1c2c(nc3ccccc13)-c1cccnc1SC2`: 50.8% (inactive); for `COc1cc(C2CC(c3ccc(Nc4nc(NCCO)nc(Nc5ccc(Cl)cc5)n4)cc3)=Nc3c(N)nc(N)nc3N2)cc(OC)c1OC` (stereo not given): 43.5% (inactive). As to `COc1ccc(/C=C/C(=O)c2nnn(-c3ccc(Br)cc3)c2C)cc1OC`, the growth is 81% (inactive). As to `CCn1c2ccc(/C=N/OCCCN(C)C)cc2c2cc(/C=N/OCCCN(C)C)ccc21`, the growth was 30.6% (inactive). As to `C#Cc1ccc(NC(=O)c2ccc(/C=C/C(=O)c3nccn3C)cc2)c(F)c1`, the growth is 67.5% (inactive). In the case of `CCCC(=O)NC(c1cccnc1)c1cc(C(C)=O)c2cccnc2c1O` (stereo not given), the growth was 43.3% (inactive). For the compound `COc1ccccc1N1CCN(C2=NN=C(c3cccc(Cl)c3)c3ccccc3C2)CC1`, the growth was 46.8% (inactive).

Take `CC(C)(C)OC(=O)N1CCN(S(=O)(=O)/N=C2\NC(=O)NC2=C(Cl)Cl)CC1`: the growth is 108% (inactive).

As for `CCOC(=O)Nc1cccc(-n2cnc3cc(-c4ccc(O)cc4)ccc32)c1`, the growth is 116% (inactive).

Take `O=C(Cn1cc(CN2C(=O)c3ccc([N+](=O)[O-])cc3C2=O)nn1)Nc1ccc(F)cc1Cl`: the growth was 79.7% (inactive). Consider `CC(C)(C)CC(C)(C)n1nnnc1C(Nc1ccccc1)c1cc2cccc3ccc4cccc1c4c32` (stereo not given), for which the growth is 49.7% (inactive). In the case of `NS(=O)(=O)Oc1ccc2nc(Nc3ccc(F)c(F)c3)ccc2c1` it was 115% (inactive); in that of `CS(=O)c1nccc(-c2c(-c3ccc(F)c(OCc4ccc(F)cc4)c3)nc3sccn23)n1` (stereo not given), 16.9% (inactive); in that of `Cc1ccc(NC(=O)c2ccc(CN3CCN(C)CC3)c(C(F)(F)F)c2)cc1Oc1ccc(-c2[nH]nc3ncnc(N)c23)cc1`, 103% (inactive). On to `Oc1ccc(CSc2nnc(-c3ccc(Oc4ccccc4)cc3)o2)c2cccnc12`, for which the growth is 33.7% (inactive). Regarding `C#CCOc1ccc(/C=N/Nc2nc(-c3cc4cc(Br)cc(Br)c4oc3=O)cs2)cc1`, the growth is 89.3% (inactive). The same measure for `COc1cc2c3c(n(CCCN4CCCCC4)c(=O)c2cc1OC)-c1cc2c(cc1C3=O)OCO2`: -77.4% (active).
